SARS PLpro yeast = inhibitors of SARS-CoV papain-like protease in yeast; S. cerevisiae expressing SARS-CoV PLpro, growth rescue; Potency, µM (series often up to 32.9 µM), for inactives: top-dose activity, positive = growth rescue, hits mostly activators; 330,000 compounds, 0.19% hits; calls by dose curve; note: potency is the fitted concentration of half-maximal effect; 0% is about no effect; nearly all actives have a fitted effect of over 55% in size
Pf growth 96h = P. falciparum growth inhibition at 96 hours; P. falciparum luciferase reporter growth, 96 h; Potency, µM (series often up to 28.7 µM), without a hit: at the top dose activity change, negative = inhibition, hits mostly inhibitors; 320,000 compounds, 6.9% hits; note: potency is the fitted concentration of half-maximal effect; % is set by controls: 0 for no effect and ±100 for the full control effect
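Luminescence readout: decreased luciferase signal marks inhibited growth of reporter-expressing P. falciparum in infected red cells (2% hematocrit, 0.05% parasitemia final), exposed to compound two generations (96 h, 37 C, 5% CO2).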
Shiga inhibitor = inhibitors of Shiga toxin in Vero cells | Vero cells, Shiga toxin protein synthesis inhibition reporter | inhibition, % at 38.7 µM | 290,000 compounds, 9.2% hits | AID 2315; in the data active = inhibition mostly above about 28%, no sharp cut-off; inactive = mostly below about 43%; note: 0% is about no effect
Cycloheximide cs = affects cycloheximide protein synthesis inhibition readout, counter-screen; cell reporter, cycloheximide protein synthesis inhibition counterscreen; max response, %; 300,000 compounds, 12% hits; in the data active = max response mostly above about 13%, no sharp cut-off; inactive = mostly below about 14%; note: read at 38.3 µM for the half of the compounds with a filed dose; 0% is about no effect
Pf growth 48h = inhibits P. falciparum growth in the first generation, 48 h. Potency, µM (titrated, usually from 28.7 µM), for inactives: at the highest dose activity change, negative = inhibition, hits mostly inhibitors. P. falciparum luciferase growth in erythrocytes, 48 h. 310,000 compounds, 5.9% hits; note: potency is the fitted concentration of half-maximal effect; % is set by controls: 0 for no effect and ±100 for the full control effect
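Growth was read as firefly luciferase luminescence after a 48 h, 37 C, 5% CO2 exposure of compounds to reporter-bearing P. falciparum cultures (0.1% parasitemia, 2% hematocrit final) in Albumax-supplemented RPMI 1640.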
AMA1 RON2 block = AMA1-RON2 (P. falciparum) interaction inhibition; AlphaScreen AMA1-biotinylated RON2 peptide binding; Potency, µM (series often up to 58.2 µM), for the others: top-dose activity change, negative = inhibition, usual class: inhibitors; 360,000 compounds, 0.2% hits; AID 720542;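 note: potency is the fitted concentration of half-maximal effect; 0% = vehicle wells and -100% = peptide control; nearly all actives have a fitted effect of over 45% in size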
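AMA1 (3D7) with his tag at 25 nM final met compounds first, then biotinylated RON2 peptide at 25 nM; detection used donor plus acceptor beads, 10 µg/mL apiece, read by AlphaScreen after 30 min at room temperature.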
Starred values were filed as active, the others as inactive; i = inactive; ? = inconclusive; nt = no result shown; [ ] = another dose, or the depositor's remark. Sampled rows, rich in hits. Any-hit rate of the full collection: about 19%. Unless noted, calls come from the whole dose curve; as a rule, active = well fitted curve in the direction sought with a large enough effect; inconclusive = small, poorly fitted or top-dose-only effect, or another doubt; inactive = no such curve, though single readings can be large; an effect the other way counts as inactive or inconclusive.

SMILES | SARS PLpro yeast | Pf growth 96h | Shiga inhibitor | Cycloheximide cs | Pf growth 48h | AMA1 RON2 block
Cc1cc(CCC(=O)O)c(C)cc1CCC(=O)O | 3% | ? | 21 | -3 | 5.9µM* | -3%
CC(C)NC(=O)CN1CCN(C(c2cc3ccccc3o2)c2nnnn2C(C)(C)C)CC1 (stereo not given) | nt | nt | nt | nt | nt | 6%
O=C(NC1CCCCC1)C(c1cc2c(cc1[N+](=O)[O-])OCO2)N1CCCCC1 (stereo not given) | 10% | 13µM* | 54* | 16 | ? | nt
O=C(C[C@@H]1C/C=C\CCCC(=O)OC[C@@H]2CCCN2C1=O)N[C@@H](CO)Cc1ccccc1 | -4% | nt | nt | nt | nt | -8%
Cc1ccc(S(=O)(=O)N2CCCCC2)cc1C(=O)NCCC1=CCCCC1 | 2% | ? | nt | nt | ? | -4%
O=C(O)C1C2CC3C(OC(=O)C31)C2Cl (stereo not given) | -18% | 1% | -3 | 2 | 1% | 7%
COC(=O)c1ccc(COC(=O)c2ccc(SC)cc2OC)cc1 | 19% | ? | 45* | 21* | 49% | 25%
O=C(CSc1nnc2ccccn12)Nc1ncc(Cl)cc1Cl | 5% | 82% | 36 | 23* | nt | 0%
COc1ccc(OCc2nnc(SCC(=O)NC3CCCCC3)o2)cc1 | -1% | 4% | 30* | 10 | 43% | -2%
C[C@@]12C(=O)N(c3cccc(Cl)c3)C(=O)N1[C@H](c1ccc(Cl)cc1)[C@@H]1C(=O)N(C3CCCCC3)C(=O)[C@@H]12 | -1% | ? | nt | nt | ? | 18%
O=C(N/N=C/c1ccc(N2CCOCC2)o1)c1cccc(F)c1 | 7% | 31% | 85* | 34* | 20% | 96%
CC(C)(C)c1ccc(-c2nnc(SCC(=O)NC3CC3)o2)cc1 | 3% | 1.3µM* | nt | nt | 2.1µM* | 7%
COc1ccc(C2/C(=C(/O)c3ccccc3)C(=O)C(=O)N2C)cc1OC (stereo not given) | 11% | ? | 27* | 14* | 17% | 2%
O=C(N/N=C/c1ccccn1)c1cc(C2CC2)[nH]n1 | -4% | 13% | 111* | 38* | 264% | 53%
Cc1ccc(/C=C/C(=O)Nc2ccncc2)o1 | -16% | 240% | 52 | 15 | 29% | 0%[11.6 µM]
O=C(Nc1ccc(N2CCOCC2)cc1)C1CCCCC1 | nt | 40% | 85* | 22 | 21% | -24%
Cc1cccc(C(=O)N2CCCC(N3CCN(c4ccc(F)cc4)CC3)C2)n1 (stereo not given) | 0% | 5% | 7 | 24 | 9% | 2%
COc1ccc(-c2nc3c4ccccc4[nH]c(=O)n3n2)cc1 | nt | ? | 55* | 24* | -28% | ?
CC1=NN2C(=N)/C(=C\c3cc(C)n(-c4ccccc4)c3C)C(=O)N=C2S1 | -1% | -16% | -6 | 12 | 32% | 3%
Cc1cccc(C(=O)Oc2ccc(/C=N/NC(=O)c3ccncc3)cc2)c1 | -2% | 12µM* | 28 | 12 | 12µM* | 13%
COc1ccc(OCc2nnc(SCC(=O)NC3CC4CCC3C4)o2)cc1 (stereo not given) | -1% | 53% | 44 | 28* | -6% | 1%
Cc1ccc(NC(=O)Nc2ccccc2CC[N+](=O)[O-])cc1 | -8% | 48% | -2 | 16* | 29% | -8%
CCCCCCCn1c2c(c(=N)c3ccccc31)CCC2 | -6% | 21% | 1 | -1 | 0.93µM* | 0%
CCc1nc2ccc(C(=O)N3CCN(C)CC3)cn2c1N(C)CCC(C)C | nt | nt | nt | nt | nt | 0%
COc1ccc(N2C(=O)N(Cc3cccc(F)c3)c3ccccc3S2(=O)=O)cc1 | -10% | ? | -7 | 0 | ? | nt
O=C(NCCCc1ccccc1)c1cncc(Br)c1 | -4% | 33% | 46 | 20* | 40% | -2%
Cc1ccccc1-c1noc(CCC(=O)NC2CCCCC2)n1 | -5% | 10µM* | -11 | -4 | 5% | -3%
CN1CCN(/N=C/c2ccc(Br)cc2)CC1 | -6% | 92% | 55 | 47* | 133% | -12%
COc1ccc(OC)c(NC(=O)CN(c2ccc(C(C)C)cc2)S(=O)(=O)c2c(C)noc2C)c1 | -5% | 10µM* | -5 | -4 | nt | -6%
CCOC(=O)c1c(NC(=O)Nc2ccc(Cl)cc2)sc(C)c1C | -1% | 44% | -3 | -5 | -5% | -13%

High-throughput results (PubChem BioAssay)
